Measured values taken from the supplement of paper PMC9694430.

Legend:
Test in all cases: thermal shift delta Tm vs DMSO control; higher = stronger stabilization (binding)
Conditions in all cases: 12.5 µM; protein concentration 2 µM
LOC_OS01G57100-cb003 = tested on: LOC_OS01G57100-cb003
Outline: (§1)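 Thermal shift values come from differential scanning fluorimetry on purified rice kinase domains made in E. coli, with melting temperatures obtained from Boltzmann fits. Samples of 19.5 μl held 2 μM kinase, 100 mM potassium phosphate pH 7.5, 150 mM NaCl, 10% glycerol, 5 × SYPRO Orange and compound in DMSO, and were heated from 25°C to 95°C at 0.05°C/s. Each shift is a triplicate mean relative to the DMSO-only protein sample.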

LOC_OS01G60330-cb001 = tested on: LOC_OS01G60330-cb001
Outline: as §1

LOC_OS01G60700-cb002 = tested on: LOC_OS01G60700-cb002
Outline: as §1

LOC_OS01G63280-cb003 = tested on: LOC_OS01G63280-cb003
Outline: as §1

LOC_OS01G67340-cb003 = tested on: LOC_OS01G67340-cb003
Outline: as §1

LOC_OS01G70970-cb002 = tested on: LOC_OS01G70970-cb002
Outline: as §1

LOC_OS02G07810-cb001 = tested on: LOC_OS02G07810-cb001
Outline: as §1

LOC_OS02G08530-cb003 = tested on: LOC_OS02G08530-cb003
Outline: as §1

LOC_OS02G14120-cb001 = tested on: LOC_OS02G14120-cb001
Outline: as §1

LOC_OS02G17970-cb001 = tested on: LOC_OS02G17970-cb001
Outline: as §1

LOC_OS02G45750-cb003 = tested on: LOC_OS02G45750-cb003
Outline: as §1

LOC_OS02G54510-cb004 = tested on: LOC_OS02G54510-cb004
Outline: as §1

LOC_OS03G04050-cb001 = tested on: LOC_OS03G04050-cb001
Outline: as §1

LOC_OS03G12390-cb001 = tested on: LOC_OS03G12390-cb001
Outline: as §1

LOC_OS03G27990-cb004 = tested on: LOC_OS03G27990-cb004
Outline: as §1

LOC_OS03G50450-cb001 = tested on: LOC_OS03G50450-cb001
Outline: as §1

LOC_OS03G50810-cb003 = tested on: LOC_OS03G50810-cb003
Outline: as §1

LOC_OS04G35114-cb001 = tested on: LOC_OS04G35114-cb001
Outline: as §1

LOC_OS04G38480-cb003 = tested on: T1, LOC_OS04G38480-cb003
T1 sequence (whole entry): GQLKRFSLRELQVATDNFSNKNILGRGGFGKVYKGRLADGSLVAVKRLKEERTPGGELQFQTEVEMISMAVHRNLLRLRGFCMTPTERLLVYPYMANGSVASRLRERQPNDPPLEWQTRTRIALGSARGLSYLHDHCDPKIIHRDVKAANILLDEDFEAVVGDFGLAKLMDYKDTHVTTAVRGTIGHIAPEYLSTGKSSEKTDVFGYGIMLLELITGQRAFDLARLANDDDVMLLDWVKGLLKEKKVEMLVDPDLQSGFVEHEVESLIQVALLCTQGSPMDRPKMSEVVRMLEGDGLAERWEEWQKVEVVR
Outline: as §1

LOC_OS04G41100-cb001 = tested on: T2, LOC_OS04G41100-cb001
T2 sequence (whole entry): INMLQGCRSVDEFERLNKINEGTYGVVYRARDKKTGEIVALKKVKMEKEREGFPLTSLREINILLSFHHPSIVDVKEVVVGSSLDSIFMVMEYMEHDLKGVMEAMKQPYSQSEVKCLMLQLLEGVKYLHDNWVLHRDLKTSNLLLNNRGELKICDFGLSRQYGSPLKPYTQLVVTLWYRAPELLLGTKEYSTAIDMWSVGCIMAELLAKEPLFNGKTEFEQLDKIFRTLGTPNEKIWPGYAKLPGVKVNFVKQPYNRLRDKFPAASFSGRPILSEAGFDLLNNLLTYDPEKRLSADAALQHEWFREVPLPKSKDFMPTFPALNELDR
Outline: as §1
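Further: purified Escherichia coli-expressed rice kinase domain construct.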

Row | Structure (SMILES) | thermal shift delta Tm (LOC_OS01G57100-cb003) [°C] | thermal shift delta Tm (LOC_OS01G60330-cb001) [°C] | thermal shift delta Tm (LOC_OS01G60700-cb002) [°C] | thermal shift delta Tm (LOC_OS01G63280-cb003) [°C] | thermal shift delta Tm (LOC_OS01G67340-cb003) [°C] | thermal shift delta Tm (LOC_OS01G70970-cb002) [°C] | thermal shift delta Tm (LOC_OS02G07810-cb001) [°C] | thermal shift delta Tm (LOC_OS02G08530-cb003) [°C] | thermal shift delta Tm (LOC_OS02G14120-cb001) [°C] | thermal shift delta Tm (LOC_OS02G17970-cb001) [°C] | thermal shift delta Tm (LOC_OS02G45750-cb003) [°C] | thermal shift delta Tm (LOC_OS02G54510-cb004) [°C] | thermal shift delta Tm (LOC_OS03G04050-cb001) [°C] | thermal shift delta Tm (LOC_OS03G12390-cb001) [°C] | thermal shift delta Tm (LOC_OS03G27990-cb004) [°C] | thermal shift delta Tm (LOC_OS03G50450-cb001) [°C] | thermal shift delta Tm (LOC_OS03G50810-cb003) [°C] | thermal shift delta Tm (LOC_OS04G35114-cb001) [°C] | thermal shift delta Tm (LOC_OS04G38480-cb003) [°C] | thermal shift delta Tm (LOC_OS04G41100-cb001) [°C]
1 | COCC(=O)NC/C=C/c1ccc2ncnc(Nc3ccc(Oc4ccc(C)nc4)c(C)c3)c2c1 | -0.71 | 0.77 | 0.69 | -0.33 | -0.68 | 0.44 | 0.15 | 0.52 | -0.57 | -0.14 | 0.33 | -0.01 | 0.28 | -0.25 | -0.01 | -0.22 | -0.16 | 1.94 | 0.14 | 0.5
2 | Oc1cc(O)cc(/C=C/c2ccc(O)c(O)c2)c1 [Piceatannol] | -0.61 | 1.29 | 1.12 | 1.07 | 0.13 | 0.59 | 1.77 | 1.3 | 0.89 | 1.38 | -0.87 | 0.68 | 0.78 | -0.65 | 0.48 | 0.23 | 0.47 | 0.4 | 1.45 | 0.8
3 | CN1CCN(c2ccc3nc(-c4c(N)c5c(F)cccc5[nH]c4=O)[nH]c3c2)CC1 [Dovitinib (TKI258) Lactate] | 1.26 | 14.2 | 1.84 | 1.58 | 7.49 | 8.33 | 0.88 | 4.27 | 6.8 | 2 | 16.7 | 2.48 | 1.03 | 5.56 | 8.6 | 5.37 | 7.48 | 10 | 3.95 | 1.24
4 | O=C1c2c(O)cc(O)cc2OC(c2ccc(O)c(O)c2)C1O (stereo not given) [Taxifolin (Dihydroquercetin)] | 1.27 | 0.28 | 0.38 | 0.25 | 0.07 | 0.29 | 0.09 | 0.73 | 0.32 | 0.67 | 0.74 | -0.16 | 0.4 | 0.47 | 0.2 | 0.2 | 0.08 | 0.29 | 0.17 | 0.5
5 | Clc1ccc(Nc2nnc(Cc3ccncc3)c3ccccc23)cc1 [Vatalanib (PTK787) 2HCl] | 1.4 | 1.02 | 5.09 | 2.03 | -0.72 | 0.27 | 0.26 | 0.34 | -0.4 | 0.47 | 0.06 | 0.03 | 0.21 | -0.24 | 0.02 | -0.09 | -0.01 | 0.3 | -0.05 | 0.49
6 | Cc1c[nH]c(/C=C2\C(=O)Nc3ccccc32)c1CCC(=O)O | 0.49 | 11.5 | 0.67 | 0.07 | 3.1 | 5.88 | -0.06 | 3.9 | 1.56 | 0.22 | 2.76 | 0.94 | 0.06 | 8 | 0.79 | 4.67 | 2.36 | 8.73 | 3.46 | 0.43
